These results are taken from PubChem BioAssay.

Structures are written as SMILES. A number with no mark means an inactive call. For some of these results: Potency and affinity values are given separately. Active and inactive are the calls of the source. Unless noted, no rule for the calls is given here.

The nature of experiment [1]: antimalarial activity against Dd2 strain (AID 2302;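 active = growth inhibition above 50% at the single 2 µM test dose, taken to imply half-maximal potency below 2 µM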;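 also: 0% = DMSO untreated growth and 100% = chloroquine plus artemisinin killed control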). As to conditions: P. falciparum Dd2 in RBCs, LDH growth readout, 72 h; at 2 µM; hits give high values.
A short description of experiment [2]: human hepatoma cell viability loss – ATP luminescence, cytotoxicity control for P. falciparum antimalarial project, primary screen (AID 2303;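 active = inhibition above 50%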;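 also: 0% = DMSO wells and 100% = digitonin-killed cells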). As to conditions: HepG2 viability, 24-48 h, at 10 µM, hits give high values.
The target in experiment [3] is L-lactate dehydrogenase (Plasmodium falciparum (isolate CDC / Honduras)) (UniProt Q27743). Description: PfLDH activity inhibition – cell lysate, 3D7 strain, counter-screen for P. falciparum growth inhibition project (AID 2304).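 Also: 0% = vehicle and 100% = reference inhibitor.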 As to conditions: P. falciparum 3D7 crude extract, LDH APAD/NBT absorbance; at 2 µM; hits give high values. For orientation: The purpose of a counterscreen is to sort out artefacts and off-target activity.
Chain of L-lactate dehydrogenase (Plasmodium falciparum (isolate CDC / Honduras)) (Q27743 whole entry, looked up): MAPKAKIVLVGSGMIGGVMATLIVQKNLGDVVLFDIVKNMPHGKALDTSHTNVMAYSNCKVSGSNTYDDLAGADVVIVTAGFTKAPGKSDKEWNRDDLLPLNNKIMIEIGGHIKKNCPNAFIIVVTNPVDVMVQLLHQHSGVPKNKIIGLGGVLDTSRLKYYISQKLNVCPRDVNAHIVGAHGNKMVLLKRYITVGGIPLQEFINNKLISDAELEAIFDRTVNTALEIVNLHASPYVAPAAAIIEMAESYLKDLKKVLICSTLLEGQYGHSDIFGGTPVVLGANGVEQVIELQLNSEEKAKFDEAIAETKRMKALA

The nature of experiment [4]: inhibition of 3D7 malaria parasite growth – strain 3D7 (AID 2306).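 Also: 0% = DMSO wells and 100% = chloroquine plus artemisinin control wells.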 To be noted: P. falciparum 3D7 erythrocytic growth, LDH absorbance, 72 h; at 2 µM; hits give high values.
In experiment [5] the target is Calcium-dependent protein kinase 1 (Plasmodium falciparum (isolate 3D7)) (UniProt P62344). Description: PfCDPK1 kinase inhibitors, biochemical, TCAMS library (AID 1159585; cut-off not given, nearly all actives have IC50 up to about 0.98 µM;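 also: inhibitors leave more ATP so luminescence rises with inhibition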). To be noted: recombinant PfCDPK1, Kinase-Glo ATP depletion luminescence.
Chain of Calcium-dependent protein kinase 1 (Plasmodium falciparum (isolate 3D7)) (P62344 whole entry, looked up): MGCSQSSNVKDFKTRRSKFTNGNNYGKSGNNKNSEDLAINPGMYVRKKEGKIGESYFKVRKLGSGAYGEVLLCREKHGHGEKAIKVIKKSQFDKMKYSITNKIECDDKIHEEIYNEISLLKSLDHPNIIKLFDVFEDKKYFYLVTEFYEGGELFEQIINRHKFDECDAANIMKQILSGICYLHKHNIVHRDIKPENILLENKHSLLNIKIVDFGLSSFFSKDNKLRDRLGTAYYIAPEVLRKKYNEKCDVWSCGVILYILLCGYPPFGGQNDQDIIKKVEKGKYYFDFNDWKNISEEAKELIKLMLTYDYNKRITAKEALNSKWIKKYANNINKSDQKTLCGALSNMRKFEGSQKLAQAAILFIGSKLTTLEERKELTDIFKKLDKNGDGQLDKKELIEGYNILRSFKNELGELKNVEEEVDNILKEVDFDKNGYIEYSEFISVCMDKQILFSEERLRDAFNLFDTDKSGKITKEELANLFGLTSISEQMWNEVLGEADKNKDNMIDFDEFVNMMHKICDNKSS
Experiment [6] addresses Plasmodium falciparum protein kinase 6 (PK6, PF3D7_1337100) (UniProt Q8IDW1). Description: PfPK6 kinase inhibitors, biochemical, TCAMS library (AID 1159586). To be noted: recombinant PfPK6, Kinase-Glo ATP depletion luminescence. On the technique in general: Kinase-Glo measures the ATP left after a reaction by luminescence.
Experiment [7] addresses Protein kinase 7 (PK7), Plasmodium falciparum 3D7 (PF3D7_0213400) (UniProt Q7YTF7). Description: inhibition of Plasmodium PK7 catalytic activity – biochemical, TCAMS antimalarial set, Kinase-Glo luminescence (AID 1159587). To be noted: recombinant PfPK7, Kinase-Glo ATP depletion luminescence.
The target in experiment [8] is Calcium-dependent protein kinase 4 (Plasmodium falciparum (isolate 3D7)) (UniProt Q8IBS5). Description: PfCDPK4 kinase inhibitors, biochemical, TCAMS library (AID 1159588; cut-off not given, nearly all actives have IC50 up to about 0.91 µM). As to conditions: recombinant PfCDPK4, Kinase-Glo ATP depletion luminescence.
Chain of Calcium-dependent protein kinase 4 (Plasmodium falciparum (isolate 3D7)) (Q8IBS5 whole entry, looked up): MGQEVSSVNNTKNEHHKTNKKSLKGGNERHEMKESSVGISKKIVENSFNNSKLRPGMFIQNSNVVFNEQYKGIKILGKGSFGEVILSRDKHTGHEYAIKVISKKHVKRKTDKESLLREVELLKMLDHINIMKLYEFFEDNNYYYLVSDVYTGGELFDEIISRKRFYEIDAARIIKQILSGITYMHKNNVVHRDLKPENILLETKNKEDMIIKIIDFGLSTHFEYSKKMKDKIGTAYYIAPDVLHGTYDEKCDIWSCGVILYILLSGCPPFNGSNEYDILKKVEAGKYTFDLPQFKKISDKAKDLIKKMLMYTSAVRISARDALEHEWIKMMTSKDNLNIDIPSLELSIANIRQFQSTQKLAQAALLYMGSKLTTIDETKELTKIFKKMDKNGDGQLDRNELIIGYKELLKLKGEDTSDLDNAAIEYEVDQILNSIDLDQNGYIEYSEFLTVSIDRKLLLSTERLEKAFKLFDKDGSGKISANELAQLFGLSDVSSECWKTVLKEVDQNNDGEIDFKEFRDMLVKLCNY

Chain of Plasmodium falciparum protein kinase 6 (PK6, PF3D7_1337100) (Q8IDW1 1-305): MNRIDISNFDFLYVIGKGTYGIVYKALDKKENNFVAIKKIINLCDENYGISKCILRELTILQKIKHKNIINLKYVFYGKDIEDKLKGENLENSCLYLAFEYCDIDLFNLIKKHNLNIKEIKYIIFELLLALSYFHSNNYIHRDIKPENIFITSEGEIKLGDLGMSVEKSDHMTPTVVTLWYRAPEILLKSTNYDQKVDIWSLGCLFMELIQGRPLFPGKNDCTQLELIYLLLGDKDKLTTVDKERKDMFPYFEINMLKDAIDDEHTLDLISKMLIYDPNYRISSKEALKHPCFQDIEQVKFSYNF
Chain of Protein kinase 7 (PK7), Plasmodium falciparum 3D7 (PF3D7_0213400) (Q7YTF7 1-343): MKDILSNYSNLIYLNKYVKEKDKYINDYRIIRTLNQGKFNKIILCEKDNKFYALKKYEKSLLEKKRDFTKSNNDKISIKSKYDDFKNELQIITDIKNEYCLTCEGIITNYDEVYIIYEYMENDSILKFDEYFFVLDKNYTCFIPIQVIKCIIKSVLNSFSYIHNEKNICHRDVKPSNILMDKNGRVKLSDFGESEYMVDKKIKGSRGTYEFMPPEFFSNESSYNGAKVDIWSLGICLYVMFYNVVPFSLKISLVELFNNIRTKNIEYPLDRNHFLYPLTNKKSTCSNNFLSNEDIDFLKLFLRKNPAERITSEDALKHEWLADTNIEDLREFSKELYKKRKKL

By inhibition is commonly meant the drop in the measured response relative to a control, in per cent. Turning to `CN1CCC(N2CCN(Cc3cccc(-c4ccc(-c5nc6ccc(C(F)(F)F)cc6[nH]5)cc4)c3)CC2)CC1`, the growth inhibition was 91% (active) in experiment [1] and 101% (active) in experiment [4]. The results for the inhibition in experiment [2] and in experiment [3] were 100% (active) and 4%, respectively. Besides, the outcome in experiment [5], in experiment [6], in experiment [7] and in experiment [8] was inactive.
In the case of `CN(c1ccc2c(c1)nc(Nc1cc(C(C)(C)C)on1)n2C)c1ccnc(Nc2ccc(CS(C)(=O)=O)cc2)n1`, the figures for the growth inhibition in experiment [1] and in experiment [4] were 13% and 89% (active), respectively. Further, the inhibition was 77% (active) in experiment [2] and -6% in experiment [3]. The result in experiment [5], in experiment [6], in experiment [7] and in experiment [8] was inactive.
As for `O=C(Nc1ccc2c(c1)CCN2C1CCN(Cc2ccc(C(F)(F)F)cc2F)C1)c1ccco1` (stereo not given), the figures for the growth inhibition in experiment [1] and in experiment [4] were 94% (active) and 91% (active), respectively. For the same molecule, the inhibition is 9% in experiment [2] and 1% in experiment [3]. The result in experiment [5], in experiment [6], in experiment [7] and in experiment [8] was inactive.
As for `O=C(NCCCN1CCOCC1)c1ccc(-c2cccc(NC(=O)c3ccc(Cl)c(Cl)c3)c2)cc1`, the growth inhibition was 68% (active) in experiment [1] and 100% (active) in experiment [4]. For the same molecule, the inhibition in experiment [2] and in experiment [3] was 3% in each case. Also, the outcome in experiment [5], in experiment [6], in experiment [7] and in experiment [8] was inactive.
As to `Cc1ccc(O)cc1Nc1ccnc2cc(-c3ccc(CN4CCCCC4)o3)ccc12`, the growth inhibition in experiment [1] is 99% (active); in experiment [4] it was 100% (active). Moreover, the results for the inhibition in experiment [2] and in experiment [3] were 16% and 0%, respectively. Moreover, the outcome in experiment [5], in experiment [6], in experiment [7] and in experiment [8] was inactive.
On to `CO/C(=C\C=C\c1cc2cc(Cl)c(Cl)cc2[nH]1)C(=O)NCC(C)(C)CN(C)C`, for which the growth inhibition in experiment [1] was 27%; in experiment [4], 81% (active). In addition, the inhibition in experiment [2] is 35%; in experiment [3], 1%. For the same molecule, the result in experiment [5], in experiment [6], in experiment [7] and in experiment [8] was inactive.
As for `COc1ccc(C(=O)CCC(=O)N(CCSC(C)(C)C)Cc2ccc(-c3ccc(CNCCc4ccc(S(C)(=O)=O)cc4)cn3)cc2)cc1F`, the growth inhibition in experiment [1] is 42%; in experiment [4] it was 98% (active). Further, the inhibition was 9% in experiment [2] and -3% in experiment [3]. Also, the outcome in experiment [5], in experiment [6], in experiment [7] and in experiment [8] was inactive.
For the molecule `O=C(NCc1ccccc1S(=O)c1ccccc1CO)C(F)(F)F` (stereo not given), the growth inhibition is 2% in experiment [1] and 98% (active) in experiment [4]. Also, the inhibition was 50% (active) in experiment [2] and 0% in experiment [3]. In addition, the outcome in experiment [5], in experiment [6], in experiment [7] and in experiment [8] was inactive.
In the case of `CC(C)n1ncc2c(C(=O)N3CCCC4CCCCC43)cc(C3CC3)nc21` (stereo not given), the growth inhibition in experiment [1] was 92% (active); in experiment [4], 99% (active). For the same molecule, the inhibition in experiment [2] was 7%; in experiment [3], 2%. For the same molecule, the outcome in experiment [5], in experiment [6], in experiment [7] and in experiment [8] was inactive.
As to `O=S(=O)(Nc1cccc(CCN2CCC(N3CCCCC3)CC2)c1)c1ccc2c(c1)OCCO2`, the results for the growth inhibition in experiment [1] and in experiment [4] were 5% and 91% (active), respectively. Further, the inhibition was 8% in experiment [2] and -1% in experiment [3]. In addition, the outcome in experiment [5], in experiment [6], in experiment [7] and in experiment [8] was inactive.
Regarding `OC1(Cc2ccccc2)CCN(Cc2cccc(-c3c[nH]c4nc(NC5CCCC5)ncc34)c2)CC1`, the growth inhibition was 35% in experiment [1] and 96% (active) in experiment [4]. The inhibition is 45% in experiment [2] and 4% in experiment [3]. Further, the outcome in experiment [5], in experiment [6], in experiment [7] and in experiment [8] was inactive.
As to `C=CCc1cc(C2CCN(CCCCNC(=O)c3ccc(-c4ccc(C#N)cc4)cc3)CC2)c(OCC(N)=O)c2c1CCCC2`, the growth inhibition in experiment [1] is 92% (active); in experiment [4] it was 101% (active). Further, the inhibition in experiment [2] is 43%; in experiment [3], -6%. The outcome in experiment [5], in experiment [6], in experiment [7] and in experiment [8] was inactive.
`CN1CCc2ccc(NC(=O)Nc3cccc(C(=O)c4ccccc4)c3)cc2C1`: the values for the growth inhibition in experiment [1] and in experiment [4] were 16% and 83% (active), respectively. The inhibition in experiment [2] is 11%; in experiment [3], -1%. Further, the result in experiment [5], in experiment [6], in experiment [7] and in experiment [8] was inactive.
As to `CCN(CC)CCCC(C)Nc1c(-c2ccc(Br)cc2)cnc2ccccc12` (stereo not given), the growth inhibition was 95% (active) in experiment [1] and 100% (active) in experiment [4]. The inhibition in experiment [2] is 7%; in experiment [3], -1%. Moreover, the outcome in experiment [5], in experiment [6], in experiment [7] and in experiment [8] was inactive.
In the case of `O=C(c1cc2c(s1)-c1cccc(Cl)c1SC2)N1CCN(c2ccncc2)CC1`, the results for the growth inhibition in experiment [1] and in experiment [4] were 36% and 94% (active), respectively. The results for the inhibition in experiment [2] and in experiment [3] were 45% and 1%, respectively. The result in experiment [5], in experiment [6], in experiment [7] and in experiment [8] was inactive.
As for `Cc1ccc(O)cc1Nc1ccnc2cc(-c3csc(CN4CCN(C)CC4)n3)ccc12`, the growth inhibition is 77% (active) in experiment [1] and 100% (active) in experiment [4]. Also, the inhibition is 6% in experiment [2] and -4% in experiment [3]. Moreover, the outcome in experiment [5], in experiment [6], in experiment [7] and in experiment [8] was inactive.
As to `Cc1cccc(CNc2nc(C)cc(NCCC(=O)NCCOc3ccccc3)n2)c1`, the growth inhibition in experiment [1] was 14%; in experiment [4] it was 98% (active). Moreover, the figures for the inhibition in experiment [2] and in experiment [3] were 18% and 0%, respectively. Further, the result in experiment [5], in experiment [6], in experiment [7] and in experiment [8] was inactive.
For `O=C(NCCSCc1c(F)cccc1Cl)c1cnc2c(c1)nc(-c1cnc(-c3ccccc3)[nH]1)n2CCc1cnc[nH]1`, the growth inhibition is 45% in experiment [1] and 93% (active) in experiment [4]. Moreover, the inhibition in experiment [2] is 10%; in experiment [3], 0%. For the same molecule, the outcome in experiment [5], in experiment [6], in experiment [7] and in experiment [8] was inactive.
Turning to `Cc1csc(-c2nc(NCCc3c(C)noc3C)ncc2-c2ccsc2)n1`, the growth inhibition in experiment [1] is 82% (active); in experiment [4], 90% (active). The inhibition was 6% in experiment [2] and -4% in experiment [3]. Also, the result in experiment [5], in experiment [6], in experiment [7] and in experiment [8] was inactive.
Take `Cc1cccc2[nH]c(-c3ccc(-c4ccc(NC(=O)C5CCN(C)CC5)cc4)cc3)nc12`: the growth inhibition is 92% (active) in experiment [1] and 100% (active) in experiment [4]. Also, the inhibition in experiment [2] is 28%; in experiment [3] it was 1%. The outcome in experiment [5], in experiment [6], in experiment [7] and in experiment [8] was inactive.
